High-throughput results as filed in PubChem BioAssay.
Lamin A splicing: modulators of lamin A splicing. Potency, µM (titrated, usually from 46.1 µM), for inactives: top-dose ratio change, negative = inhibition, hits mostly inhibitors. 0.01% of 200,000 active. HeLa LMNA splicing GFP/RFP minigene ratio, 48 h; active = well fitted inhibition curve with a large enough effect in the signal ratio, with a control signal flat, not every such curve was filed as active; inconclusive = small, poorly fitted or top-dose-only effect, or effect the other way, or a change in a side signal; the % refers to the signal ratio; note: potency is the fitted concentration of half-maximal effect
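S3 HeLa stable clones carrying a lamin A-EGFP splicing minigene plus DsRed2 were seeded at 600 cells/well in Opti-MEM with 2% FBS, pin-dosed and incubated 48 h at 37°C. Acumen cytometry (488 nm) gave the GFP/RFP total-intensity ratio.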
PNC assembly inh: perinucleolar compartment assembly inhibition; 3.1% of 140,000 active; activity change (PNC), negative = inhibition, % at 10 µM; PC3M PTB-GFP, PNC prevalence imaging, 16 h; stronger effect = lower value;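 active = readout at or below -70, meaning at least 70% loss of cells showing the perinucleolar compartment, a nuclear body marking cancer cells; inconclusive = readout between -30 and a set limit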;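 note: plate controls were DMSO wells for no effect and camptothecin positive control wells for full effect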
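Compounds are pinned in duplicate onto adhered PC3M cells stably expressing GFP-tagged PTB and incubated 16 h at 37 C. Cells are then fixed, nuclei stained with Hoechst, and PNC-positive cells counted.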
ALOX12 inhib: inhibitors of human 12-lipoxygenase (ALOX12). purified 12-hLO, xylenol orange hydroperoxide absorbance. 0.12% of 150,000 active. Potency, µM (doses to about 57.1 µM), for the others: at the highest dose activity change, negative = inhibition, hits mostly inhibitors. P18054; active = well fitted inhibition curve with a large enough effect; inconclusive = small, poorly fitted or top-dose-only effect; note: potency is the fitted concentration of half-maximal effect; nearly all actives have a fitted effect of over 55% in size
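Purified human 12hLO (150 nM final) was preincubated with compounds for 15 min at room temperature in 25 mM Hepes pH 7.0, 0.01% Triton X-100, then reacted with 40 uM arachidonic acid for 30 min. Hydroperoxide was detected with ferrous iron/xylenol orange.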
HPGD block: blocks human HPGD enzyme activity | AID 894 | purified HPGD, NADH fluorescence kinetic, PGE2 substrate | Potency, µM, without a hit: top-dose activity change, negative = inhibition, usual class: inhibitors | 4.3% of 150,000 active; note: potency is the fitted concentration of half-maximal effect
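NADH formation kinetics: reaction with 30 uM PGE2 and 1 mM NAD+ (final), 20 nM enzyme, Tris-HCl pH 8 with Tween 20, after 15 min compound preincubation at room temperature. Fluorescence change, last versus first of five reads.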
ALDH1A1 inh: ALDH1A1 (human) enzyme inhibition. P00352. Purified ALDH1A1, NADH fluorescence, propionaldehyde substrate. Potency, µM (highest dose often 75.3 µM), inactives show at the highest dose activity, negative = inhibition, usual class: inhibitors. 7.3% of 220,000 active. AID 1030;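 note: potency is the fitted concentration of half-maximal effect; plate controls were no enzyme wells and a reference inhibitor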
Target sequence (P00352 whole entry, looked up): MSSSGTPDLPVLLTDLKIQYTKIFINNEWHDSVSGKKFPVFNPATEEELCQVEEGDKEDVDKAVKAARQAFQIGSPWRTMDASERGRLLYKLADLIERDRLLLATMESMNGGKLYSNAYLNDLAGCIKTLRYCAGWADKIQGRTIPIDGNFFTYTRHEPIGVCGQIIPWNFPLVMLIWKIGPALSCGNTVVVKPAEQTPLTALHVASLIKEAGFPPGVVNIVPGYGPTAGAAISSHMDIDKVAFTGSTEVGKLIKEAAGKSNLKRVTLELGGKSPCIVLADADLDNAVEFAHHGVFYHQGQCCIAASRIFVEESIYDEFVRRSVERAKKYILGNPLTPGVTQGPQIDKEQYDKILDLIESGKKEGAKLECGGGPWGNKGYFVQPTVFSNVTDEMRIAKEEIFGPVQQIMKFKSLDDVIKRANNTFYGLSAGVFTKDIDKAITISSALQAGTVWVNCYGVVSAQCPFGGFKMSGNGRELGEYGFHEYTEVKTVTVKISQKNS
Active calls of the source: *; ? = inconclusive; . = no result shown; [ ] = dose if it differs, or a comment. Rows were chosen to be rich in hits. Some 10% of all compounds tested hit in one or more screens of this group. Unless noted, calls come from the whole dose curve; as a rule, active = well fitted inhibition curve with a large enough effect (not every such curve was filed as active); inconclusive = small, poorly fitted or top-dose-only effect, or another doubt; inactive = no such curve, though single readings can be large or run the other way. Unless noted, % is set by controls: 0 for no effect and ±100 for the full control effect.

SMILES	Lamin A splicing	PNC assembly inh	ALOX12 inhib	HPGD block	ALDH1A1 inh
O=C(O)/C=C\c1ccc[c]([Sb](=[O])([OH])[OH])c1	.	.	-3.9%[11.4 µM]	.	.
CN1C(=O)/C(=C\c2ccc(N3CCCCC3)o2)C(=O)NC1=S	-5.9%	?	-0.4%	-18.3%	?
Oc1ccc2[nH]cc(CCCCN3CC=C(c4ccccc4)CC3)c2c1	.	.	-6.0%	1.8%	-4.4%
O=P(OCCCl)(OCCCl)OCCCl	.	.	0.2%	-11.2%	28.2µM*
c1c[nH]cn1	.	.	-3.0%	-7.9%	?
CC(C)N(CC(O)c1cccc([N+](=O)[O-])c1)C(C)C (stereo unspecified)	11.9%	?	0.9%	?	-11.1%
CCOC(=O)C1OC1(C)c1ccccc1 (stereo unspecified)	.	.	-1.7%	-6.5%	-2.7%
CC(C)(Cl)Cl	.	.	-1.2%	-0.1%	3.1%
COc1ccc(/C=C2\C(=O)NC(=S)N(C)C2=O)cc1C	8.9%[46 µM]	.	.	.	7.94µM*
COc1ccc(C(C#N)N2CCOCC2)cc1 (stereo unspecified)	-7.1%	27.5	-0.2%	3.2%	35.5µM*
O=C(Oc1ccc2ccccc2c1Cl)N1CCCC1	?	-88.5*	-4.7%	-9.0%	-8.0%
COC(=O)CSc1n[nH]c(=S)s1	1.5%	17.2	-2.0%	39.8µM*	11.2µM*
CC(O)(CS(=O)(=O)c1ccccc1)C(=O)Nc1cccc(C(F)(F)F)c1 (stereo unspecified)	3.9%	17.3	2.7%	0.0018µM*	25.0%
C[n+]1c(/C=C\c2ccc(O)c3ncccc23)[se]c2ccccc21	.	.	-19.9%[11.4 µM]	-11.2%	-7.4%[13.5 µM]
C#CCN1C(=O)C2(C(C#N)=C(N)OC(C)=C2C(=O)OCc2ccccc2)c2ccccc21 (stereo unspecified)	?	-13.2	-16.3%	-15.0%	0.794µM*
CN1C(=O)/C(=C\c2ccc(N3CCCCCC3)cc2)C(=O)NC1=S	.	.	.	.	0.0708µM*
CC[C@H](CO)NC(=O)[C@H]1C=C2c3cccc4[nH]cc(c34)C[C@@H]2N(C)C1	-17.4%	.	1.8%[25.6 µM]	?	-10.7%[20.9 µM]
COP(=S)(OC)SCn1nnc2ccccc2c1=O	?	.	-29.0%	28.2µM*	12.6µM*
CCCOc1ccc(N2C(=O)CC(N3CC=C(c4ccccc4)CC3)C2=O)cc1 (stereo unspecified)	.	.	.	.	10µM*
CC(c1ccc(F)cc1)n1cc(C(=O)NCc2ccc3c(c2)OCO3)nn1 (stereo unspecified)	1.0%	-89.7*	-10.6%	.	0.7%
O=C1NC(=O)N(c2cccc(F)c2)C(=O)/C1=C/c1ccc(N2CCOCC2)cc1	.	.	.	.	5.01µM*
Cc1cc(N2CCCC2)ccc1C=C(C#N)C#N	?	.	.	.	6.6%
COc1ccc(P2(=O)Nc3ccccc3N2)cc1	-1.2%	24.8	9.1%	25.1µM*	23.9%
CC1CC2OC2/C=C\C=C/C(=O)Cc2c(Cl)c(O)cc(O)c2C(=O)O1 (stereo unspecified)	.	.	-3.9%[0.00818 µM]	17.8µM*	22.4µM*
OCCBr	.	.	-2.8%	-3.0%	5.0%
SMILES	Lamin A splicing	PNC assembly inh	ALOX12 inhib	HPGD block	ALDH1A1 inh
CCCCC/C=C\C=C\[C@H](CCCCCCCC(=O)O)OO	.	.	2.2%	-1.8%	2.2%
O=[As](O)(O)c1ccc(NCc2ccccc2)cc1	.	.	-2.5%[11.4 µM]	0.0%	?
Cc1nc2cc(C(F)(F)F)ccc2n1C1CCN(Cc2nnnn2Cc2cccs2)CC1	-1.1%	27.9	-1.7%	-3.5%	?
C[C@@H]1O[C@@H](O[C@H]2C[C@@H](O)[C@]3(CO)[C@@H]4[C@@H](O)C[C@]5(C)[C@H]([C@@H]6COC(=O)C6)CC[C@@]5(O)[C@H]4CC[C@@]3(O)C2)[C@H](O)[C@H](O)[C@@H]1O	.	.	-4.5%	.	.
FC(F)(F)c1ccc2c(c1)ncn2C1CCN(Cc2nnnn2C2CCCCC2)CC1	?	-100.0*	-20.8%	?	0.562µM*
Cc1cc(N2CCCCC2)ccc1C=C1C(=O)N(C)C(=S)N(C)C1=O	-0.7%	5.1	-4.2%	14.1µM*	31.6µM*
CC(C)N1CCN(Cc2cccc([N+](=O)[O-])c2)CC1	.	.	.	.	3.55µM*
CCCCN1C(=O)/C(=C/c2ccc(N3CCCCCC3)cc2)C(=O)NC1=S	-9.8%	-20.4	-11.6%	-14.5%	0.199µM*
Cc1nn(-c2ccccc2)c2c1C(c1ccc(F)cc1F)C(C#N)=C(N)O2 (stereo unspecified)	-2.0%	?	-8.1%	28.2µM*	12.6µM*
